Shiga toxin inh: inhibitors of Shiga toxin in Vero cells | Vero cells, Shiga toxin protein synthesis inhibition reporter | inhibition, % at 38.7 µM | 290,000 tested, 9.2% active | AID 2315; in the data active = inhibition mostly above about 28%, no sharp cut-off; inactive = mostly below about 43%
Pf growth 48h: inhibits P. falciparum growth in the first generation, 48 h | P. falciparum luciferase growth in erythrocytes, 48 h | Potency, µM (series often up to 28.7 µM), actives largely listed as inhibitors | 310,000 tested, 5.9% active | AID 504832
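First compound was added to culture medium, then infected red cells at 0.1% parasitemia and 2% hematocrit (final). After incubation at 37 C under 5% CO2, luciferase detection reagent was dispensed and light output recorded.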
Pf growth 96h: P. falciparum growth inhibition at 96 hour, primary screen for plastid delayed-death inhibitors | P. falciparum luciferase reporter growth, 96 h | Potency, µM (doses to about 28.7 µM), hits mostly inhibitors | AID 504834 | 320,000 tested, 6.9% active
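P. falciparum expressing integrated firefly luciferase, in erythrocytes at 2% hematocrit, 0.05% parasitemia, incubated with compounds 96 h at 37 C, 5% CO2. Growth inhibition read as loss of luminescence; two-generation exposure targets delayed-death apicoplast inhibitors.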
Cycloheximide cs: counter-screen for Shiga toxin inhibitors: cycloheximide protein synthesis inhibition; cell reporter, cycloheximide protein synthesis inhibition counterscreen; max response, %; 300,000 tested, 12% active; AID 2314; in the data active = max response mostly above about 13%, no sharp cut-off; inactive = mostly below about 14%; also: read at 38.3 µM for the half of the compounds with a filed dose
SARS PLP yeast: inhibitors of SARS-CoV papain-like protease in yeast. S. cerevisiae expressing SARS-CoV PLpro, growth rescue. Potency, µM (titrated, usually from 32.9 µM), most hits filed as activators. 330,000 tested, 0.19% active; calls by dose curve; also: nearly all actives have a fitted effect of over 55% in size
NS1 function inh: blocks influenza NS1 protein function; Potency, µM (highest dose often 46.1 µM); 270,000 tested, 0.4% active; AID 2326; calls by dose curve; also: actives are rising curves; nearly all actives have a fitted effect of over 50% in size
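Read-out: OD600 growth recovery of NS1-expressing budding yeast. Cells grown overnight at 30C in -URA glucose medium, washed, resuspended and diluted 1:100 in 2% galactose assay medium, pH 6.0. Same strain lacking NS1 served as positive control.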
Large screens that a line does not name were inactive. Only some compounds are listed: those with a hit (about 21% of all), similar ones and a draw of the others. Unless noted, calls follow the shape of the dose curve; as a rule, active = well fitted inhibition curve with a large enough effect; inconclusive = small, poorly fitted or top-dose-only effect, or another doubt; inactive = no such curve, though single readings can be large or run the other way.

C[C@]12c3[nH]c4ccc(Cl)cc4c3CCN1C(=O)[C@@H](CC(=O)NCCC1=CCCCC1)C[C@@H]2C(=O)N1CCOCC1	none (no result: Shiga toxin inh, Pf growth 48h, Pf growth 96h, Cycloheximide cs, NS1 function inh)
COc1ccc(CN(C)CC(O)COC(c2ccc(OC)cc2)c2ccc(OC)cc2)cc1 (stereo not drawn)	Pf growth 48h 13µM, Pf growth 96h inconclusive
CCC(C(=O)NCc1ccco1)N(C(=O)CNS(=O)(=O)c1ccccc1)C1CCCCC1 (stereo not drawn)	Pf growth 96h 6.6µM (no result: Pf growth 48h)
O=C(O)CCN1C(=O)C2C3C=CC(C3)C2C1=O (stereo not drawn)	Pf growth 96h inconclusive
Cc1cc2nc(C)n(CCCNC(=O)Nc3ccc(F)cc3)c2cc1C	Pf growth 48h 12µM (no result: Pf growth 96h)
CCOc1ccc(Cn2c(=O)sc3ccccc32)cc1	Pf growth 96h inconclusive
CCOc1ccc(-c2nc(S(=O)(=O)c3ccccc3)c(NC)o2)cc1	Pf growth 96h inconclusive
O=C(Cc1ccccc1)OCc1ccccc1	none (no result: Shiga toxin inh, Cycloheximide cs, NS1 function inh)
O=C(O)C(Cc1c[nH]c2ccccc12)N1Cc2ccccc2C1=O (stereo not drawn)	Shiga toxin inh 42, Cycloheximide cs 28
COc1ccc(NC(=O)N(C)C[C@H]2Oc3ccc(NC(=O)c4ccncc4)cc3C(=O)N([C@H](C)CO)C[C@@H]2C)cc1	none (no result: Shiga toxin inh, Pf growth 48h, Pf growth 96h, Cycloheximide cs, NS1 function inh)
O=C1CC(N2CCN(c3ccc(C(=O)c4ccc(F)cc4)cc3)CC2)C(=O)N1 (stereo not drawn)	Cycloheximide cs 18 (no result: Pf growth 96h)
S=C(NCc1ccco1)N1CCN(c2ccccc2Cl)CC1	none (no result: NS1 function inh)
FC(F)(F)c1ccc(Oc2ccc(Cl)cc2Br)nc1	none (no result: NS1 function inh)
N#CCCN/N=C(/Cc1nc2ccccc2[nH]1)c1cccc(Cl)c1	Shiga toxin inh 99, Pf growth 48h 10µM, Cycloheximide cs 43 (no result: Pf growth 96h)
O=C(OCC#CCSc1nnc(-c2ccc(Br)cc2)o1)c1cccs1	SARS PLP yeast inconclusive
COc1ccc(C(=O)NNC(=O)CSc2nnc(-c3ccc(O)cc3)n2C)cc1	Pf growth 96h inconclusive
COc1cccc(OCc2nnc(SCC(=O)OC3CCCCC3)n2C)c1	Pf growth 48h inconclusive
Cc1ccnc2c1ccc1cccnc12	Pf growth 48h 1.2µM, Pf growth 96h 0.83µM (no result: Shiga toxin inh, Cycloheximide cs, NS1 function inh)
CC(C)CCOc1ccc(N)cc1	Shiga toxin inh 23.8, Cycloheximide cs 12.3 (no result: Pf growth 48h, Pf growth 96h, SARS PLP yeast, NS1 function inh)
CCOC(=O)c1c(CS(=O)(=O)c2ccccc2)n(C)c2cc(Br)c(O)cc12	none
OCC1=C[C@@H](O)[C@@H]2C=CO[C@@H](OC3O[C@H](CO)[C@@H](O)[C@H](O)[C@H]3O)[C@H]12 (stereo partly drawn)	none (no result: Pf growth 48h, Pf growth 96h, SARS PLP yeast, NS1 function inh)
Cn1ccnc1CN1CCCCC1C(=O)Nc1ccc(Oc2cccnc2)cc1 (stereo not drawn)	Pf growth 48h inconclusive, Pf growth 96h 13.1µM
CCCCSc1nnc(CNC(=O)C23CC4CC(CC(C4)C2)C3)n1Cc1ccccc1	Pf growth 48h 13µM, Pf growth 96h inconclusive
CSc1ncccc1C(=O)OCC(=O)c1ccc(C)s1	none (no result: Shiga toxin inh, Pf growth 48h, Pf growth 96h, Cycloheximide cs, NS1 function inh)
COc1ccc(CNC(=O)CNC(=O)c2ccc(Br)o2)cc1OC	none
COc1ccc(NC(=O)CN2c3cccc4cccc(c34)S2(=O)=O)c(OC)c1	Pf growth 48h inconclusive, Cycloheximide cs 14 (no result: Pf growth 96h)
Cc1nc2c(c(=O)n1Cc1ccccc1Cl)c1nc3ccccc3nc1n2Cc1ccco1	Pf growth 48h inconclusive, Pf growth 96h inconclusive, NS1 function inh inconclusive
O=C(Oc1ccc(-c2cnc3ccccc3n2)cc1)c1ccc(Cl)c([N+](=O)[O-])c1	Shiga toxin inh 47.7, Cycloheximide cs 36.8
Cc1cnc(NC(=O)c2cncc(Br)c2)s1	Shiga toxin inh 53.2, Cycloheximide cs 29.8 (no result: NS1 function inh)
O[C@@H](CNC[C@H](O)c1ccccc1)c1ccccc1	Pf growth 48h 9.3µM, Pf growth 96h 9.3µM
COC(=O)CSc1nnc(CNC(=O)c2ccc(OC)c(OC)c2)n1C	none (no result: NS1 function inh)
COC(=O)CCCC1=CC2=C(c3ccccc3)C(=O)C(C)(OC(=O)C3CCCC3)C(=O)C2=CN1Cc1ccco1 (stereo not drawn)	Pf growth 48h inconclusive, Pf growth 96h 11.7µM
CN(Cc1nccs1)C(=O)c1ccc2nc(Cc3ccccc3F)oc2c1	Pf growth 96h inconclusive
O=C(NNC(=O)C1CCN(S(=O)(=O)c2ccc(Cl)cc2)CC1)c1ccccc1	NS1 function inh inconclusive
COC(=O)C1=C(C)Nc2ccc(C)cc2S1	Pf growth 96h inconclusive, Cycloheximide cs 24.5 (no result: Pf growth 48h)
COc1ccc(Br)c(C(=O)N2CCN(S(=O)(=O)c3cccs3)CC2)c1	Pf growth 48h 3.7µM
O=C(CN(Cc1ccco1)Cc1cccs1)N1CCN(S(=O)(=O)c2cccc(F)c2)CC1	Pf growth 48h 13µM, Pf growth 96h inconclusive (no result: Shiga toxin inh, Cycloheximide cs, NS1 function inh)
Cc1ccnc(N2CCC(C(=O)Nc3ccc(Oc4ccccc4)cc3)CC2)n1	none
CC(=O)n1nc(-c2ccco2)nc1N	Pf growth 96h inconclusive
COc1cc(OC)cc(N2C(=O)CC(N3CCC(C(=O)N4CCCCC4)CC3)C2=O)c1 (stereo not drawn)	Pf growth 96h 15µM
COC(=O)c1ccc(C(=O)OC)c(NC(=O)COC(=O)C2CC2C)c1 (stereo not drawn)	none (no result: Pf growth 96h)
N/C(=N\OC(=O)c1ccccc1F)c1ccc([N+](=O)[O-])cc1	Cycloheximide cs 30 (no result: Pf growth 48h)
Cc1oc2ccc(OS(C)(=O)=O)cc2c1C(=O)OC(C)C	Pf growth 96h inconclusive (no result: NS1 function inh)
O=c1oc(-c2ccccc2[N+](=O)[O-])nc2ccccc12	Pf growth 96h inconclusive
COCC(=O)N1CCCC(C(=O)c2ccc(-c3ccccc3)cc2)C1 (stereo not drawn)	Cycloheximide cs 11
Cc1cccc(NC(=O)Nc2cnccn2)c1C	Pf growth 96h inconclusive
CCOC(=O)c1c(C)oc2c1c(/C=N/c1ccccn1)c(O)c1ccccc12	none (no result: Shiga toxin inh, Pf growth 48h, Pf growth 96h, Cycloheximide cs, SARS PLP yeast)
COc1ccc(NC(=S)N(Cc2ccc(N(C)C)cc2)Cc2ccco2)cc1	Pf growth 96h 0.66µM, Cycloheximide cs 14
COc1ccccc1C(=O)C1CCCN(C(=O)c2cccnc2SC)C1 (stereo not drawn)	Pf growth 48h 5.2µM
CCOC(=O)c1c(C)[nH]c(C(=O)OC(C)C(=O)Nc2ccccc2OC)c1C (stereo not drawn)	Pf growth 96h inconclusive
COc1cccc(C2=Nn3c(nnc3-c3ccccc3O)SC2)c1	Pf growth 48h 13µM
CCOC(=O)CC1=NN(c2ccccc2)C(=O)/C1=C\c1ccc(N(C)C)cc1	Pf growth 48h inconclusive, Pf growth 96h 5.9µM
CCN1CCN(Cc2nc3ccc([N+](=O)[O-])cc3c(=O)n2-c2ccccc2F)CC1	none
Nc1ccc(OCc2ccccc2)cc1	Shiga toxin inh 36.2, Pf growth 96h inconclusive, Cycloheximide cs 17.1, NS1 function inh inconclusive
Cc1noc(C)c1COc1ccccc1C(=O)NC1CCC(C)CC1 (stereo not drawn)	Shiga toxin inh 55.2, Pf growth 48h inconclusive, Pf growth 96h 4.15µM, Cycloheximide cs 26.9
O=C(/C=C/c1cccc([N+](=O)[O-])c1)NC1CC2CCC1C2 (stereo not drawn)	Cycloheximide cs 19

Screens: PubChem, National Center for Advancing Translational Sciences (NCATS)
